Assay results from the supplement of paper PMC11732987, “Enantioselective OTUD7B fragment discovery through chemoproteomics screening and high-throughput optimisation” (Communications Chemistry, 2025).

Columns and labels:
Assay in all cases: log2 ratio of Biotin-Ahx-Ub-VS probe labelling (fragment/DMSO); higher = less target engagement (more negative = stronger competition), active = hit call of the paper (q ≤ 0.05, log2 ratio ≤ -1)
Settings in all cases: compound concentration: 200 uM; treatment time: 3 h
OTUD6B = target: T1, OTUD6B (UniProt Q8N6M0)
T1 sequence (whole entry): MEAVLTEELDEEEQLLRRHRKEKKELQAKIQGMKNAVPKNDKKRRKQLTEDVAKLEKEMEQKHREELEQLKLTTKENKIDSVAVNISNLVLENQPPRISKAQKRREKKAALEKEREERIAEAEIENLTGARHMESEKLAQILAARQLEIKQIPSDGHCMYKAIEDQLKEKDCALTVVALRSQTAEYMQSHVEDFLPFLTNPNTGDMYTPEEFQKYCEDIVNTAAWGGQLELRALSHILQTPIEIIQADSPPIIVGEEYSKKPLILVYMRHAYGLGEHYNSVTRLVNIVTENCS
Outline: (§1)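 HEK293T lysate (495 µg per sample, in Tris/CHAPS/IGEPAL buffer with protease inhibitors) was exposed in triplicate for 3 h to fragment at 200 µM or to vehicle, then to Biotin-Ahx-Ub-VS at 0.5 µM final for 1 h. Labelled DUBs were enriched on NeutrAvidin, digested with LysC and trypsin, and analysed by diaPASEF LC-MS/MS. Spectronaut label-free quantities were normalised to the global median, and values are average log2 ratios of fragment over vehicle from an unpaired t-test. Only proteins with ≥2 unique peptides were used.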

OTUD7B = target: T2, OTUD7B (UniProt Q6GQQ9)
T2 sequence (whole entry): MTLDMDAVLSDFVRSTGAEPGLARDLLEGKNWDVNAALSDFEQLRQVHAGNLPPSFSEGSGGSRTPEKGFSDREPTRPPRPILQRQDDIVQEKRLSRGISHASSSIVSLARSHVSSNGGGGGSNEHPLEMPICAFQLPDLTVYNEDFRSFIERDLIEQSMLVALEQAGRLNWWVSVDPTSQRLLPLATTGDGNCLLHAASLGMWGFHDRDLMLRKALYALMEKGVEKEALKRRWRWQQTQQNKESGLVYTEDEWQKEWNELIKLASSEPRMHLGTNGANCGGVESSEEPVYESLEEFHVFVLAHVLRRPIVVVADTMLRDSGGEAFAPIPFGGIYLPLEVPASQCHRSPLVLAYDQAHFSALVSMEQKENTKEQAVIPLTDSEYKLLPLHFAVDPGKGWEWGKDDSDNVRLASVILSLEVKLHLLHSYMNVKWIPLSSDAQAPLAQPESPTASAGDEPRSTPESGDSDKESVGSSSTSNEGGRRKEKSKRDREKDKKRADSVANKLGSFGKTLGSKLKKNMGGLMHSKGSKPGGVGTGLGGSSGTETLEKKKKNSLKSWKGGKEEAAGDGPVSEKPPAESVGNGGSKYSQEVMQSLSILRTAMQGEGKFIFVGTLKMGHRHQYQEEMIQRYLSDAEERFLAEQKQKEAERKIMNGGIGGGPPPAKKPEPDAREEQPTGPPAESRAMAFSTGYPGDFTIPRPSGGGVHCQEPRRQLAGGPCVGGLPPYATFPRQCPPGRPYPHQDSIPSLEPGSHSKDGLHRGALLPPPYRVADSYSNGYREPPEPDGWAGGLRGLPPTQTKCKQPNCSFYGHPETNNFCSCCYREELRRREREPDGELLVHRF
Outline: as §1

PRPF8 = PRPF8 (UniProt Q6P2Q9)
Outline: as §1

PSMD7 = target: T3, PSMD7 (UniProt P51665)
T3 sequence (whole entry): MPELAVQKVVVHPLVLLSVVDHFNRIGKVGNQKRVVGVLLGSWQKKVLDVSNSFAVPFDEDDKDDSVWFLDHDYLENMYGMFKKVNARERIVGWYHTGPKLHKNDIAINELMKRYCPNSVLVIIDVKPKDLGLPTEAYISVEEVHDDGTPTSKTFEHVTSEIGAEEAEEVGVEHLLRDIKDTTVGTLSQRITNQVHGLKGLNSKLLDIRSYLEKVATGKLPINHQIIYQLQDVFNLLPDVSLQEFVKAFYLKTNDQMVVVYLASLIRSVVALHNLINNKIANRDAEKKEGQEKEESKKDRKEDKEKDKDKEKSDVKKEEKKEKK
Outline: as §1

UCHL1 = UCHL1 (UniProt P09936)
Outline: as §1

UCHL3 = target: T4, UCHL3 (UniProt P15374)
T4 sequence (whole entry): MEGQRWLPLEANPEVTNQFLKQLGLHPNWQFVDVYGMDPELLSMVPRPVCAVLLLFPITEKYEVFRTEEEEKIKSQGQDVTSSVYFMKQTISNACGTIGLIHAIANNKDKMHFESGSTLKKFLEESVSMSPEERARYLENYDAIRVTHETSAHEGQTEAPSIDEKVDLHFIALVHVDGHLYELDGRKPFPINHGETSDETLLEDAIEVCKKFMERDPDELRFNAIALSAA
Outline: as §1

UCHL5 = target: T5, UCHL5 (UniProt Q9Y5K5)
T5 sequence (whole entry): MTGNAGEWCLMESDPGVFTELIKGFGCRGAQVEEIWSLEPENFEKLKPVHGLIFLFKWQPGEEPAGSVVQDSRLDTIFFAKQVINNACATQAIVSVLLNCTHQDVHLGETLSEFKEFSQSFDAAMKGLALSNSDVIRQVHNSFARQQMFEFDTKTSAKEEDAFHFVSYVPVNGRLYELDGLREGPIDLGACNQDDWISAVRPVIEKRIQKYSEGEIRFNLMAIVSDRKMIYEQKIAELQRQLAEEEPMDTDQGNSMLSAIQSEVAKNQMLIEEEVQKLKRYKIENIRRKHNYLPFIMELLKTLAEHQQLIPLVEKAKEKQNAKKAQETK
Outline: as §1

USP10 = USP10 (UniProt Q14694)
Outline: as §1

USP15 = target: T6, USP15 (UniProt Q9Y4E8)
T6 sequence (whole entry): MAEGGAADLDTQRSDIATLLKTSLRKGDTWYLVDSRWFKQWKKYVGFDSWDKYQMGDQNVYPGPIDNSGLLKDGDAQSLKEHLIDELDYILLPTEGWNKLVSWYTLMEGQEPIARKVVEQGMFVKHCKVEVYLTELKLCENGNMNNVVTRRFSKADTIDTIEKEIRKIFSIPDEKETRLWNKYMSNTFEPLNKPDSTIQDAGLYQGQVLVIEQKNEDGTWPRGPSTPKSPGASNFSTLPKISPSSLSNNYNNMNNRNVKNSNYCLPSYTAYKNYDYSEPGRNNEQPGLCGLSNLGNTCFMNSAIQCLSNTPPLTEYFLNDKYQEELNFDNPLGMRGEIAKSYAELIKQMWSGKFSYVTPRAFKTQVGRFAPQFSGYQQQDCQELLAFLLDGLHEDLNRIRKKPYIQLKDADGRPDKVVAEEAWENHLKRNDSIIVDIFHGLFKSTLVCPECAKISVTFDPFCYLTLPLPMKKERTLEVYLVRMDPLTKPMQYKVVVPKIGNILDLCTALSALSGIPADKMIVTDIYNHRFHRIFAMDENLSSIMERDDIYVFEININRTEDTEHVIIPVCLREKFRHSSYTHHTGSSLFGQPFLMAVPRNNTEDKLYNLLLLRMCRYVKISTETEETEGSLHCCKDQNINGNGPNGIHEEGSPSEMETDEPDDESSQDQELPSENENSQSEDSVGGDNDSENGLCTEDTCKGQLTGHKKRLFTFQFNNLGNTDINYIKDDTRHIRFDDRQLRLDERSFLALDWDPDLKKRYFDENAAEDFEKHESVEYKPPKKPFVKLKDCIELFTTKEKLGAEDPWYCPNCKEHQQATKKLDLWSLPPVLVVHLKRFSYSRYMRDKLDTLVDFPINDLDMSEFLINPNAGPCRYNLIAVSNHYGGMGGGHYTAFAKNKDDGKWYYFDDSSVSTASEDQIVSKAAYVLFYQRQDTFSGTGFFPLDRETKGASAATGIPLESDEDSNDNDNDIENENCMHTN
Outline: as §1

USP16 = USP16 (UniProt Q9Y5T5)
Outline: as §1

Measured: log2 ratio of Biotin-Ahx-Ub-VS probe labelling

Chain of USP10 (Q14694 whole entry): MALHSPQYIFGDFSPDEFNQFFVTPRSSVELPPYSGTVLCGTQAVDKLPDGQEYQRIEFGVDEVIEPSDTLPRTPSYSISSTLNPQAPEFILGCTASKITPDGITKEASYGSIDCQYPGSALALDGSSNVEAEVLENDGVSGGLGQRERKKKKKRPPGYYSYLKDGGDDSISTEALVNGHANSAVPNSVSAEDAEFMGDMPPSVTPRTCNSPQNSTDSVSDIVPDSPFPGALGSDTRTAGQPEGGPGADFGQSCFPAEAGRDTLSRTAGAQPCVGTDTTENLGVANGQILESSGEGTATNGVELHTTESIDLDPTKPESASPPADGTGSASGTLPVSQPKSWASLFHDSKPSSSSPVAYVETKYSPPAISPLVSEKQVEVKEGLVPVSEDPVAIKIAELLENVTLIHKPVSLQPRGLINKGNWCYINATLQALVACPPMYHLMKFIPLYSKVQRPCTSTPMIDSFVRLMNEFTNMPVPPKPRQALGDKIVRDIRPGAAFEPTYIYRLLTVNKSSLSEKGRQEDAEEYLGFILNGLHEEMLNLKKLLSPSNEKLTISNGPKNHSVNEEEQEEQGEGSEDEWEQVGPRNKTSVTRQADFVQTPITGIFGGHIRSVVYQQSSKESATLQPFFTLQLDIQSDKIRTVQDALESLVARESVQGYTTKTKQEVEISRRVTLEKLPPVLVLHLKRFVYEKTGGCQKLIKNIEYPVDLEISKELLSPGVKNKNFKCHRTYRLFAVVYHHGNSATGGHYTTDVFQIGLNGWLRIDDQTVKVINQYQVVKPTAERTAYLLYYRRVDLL
Chain of USP16 (Q9Y5T5 whole entry, looked up): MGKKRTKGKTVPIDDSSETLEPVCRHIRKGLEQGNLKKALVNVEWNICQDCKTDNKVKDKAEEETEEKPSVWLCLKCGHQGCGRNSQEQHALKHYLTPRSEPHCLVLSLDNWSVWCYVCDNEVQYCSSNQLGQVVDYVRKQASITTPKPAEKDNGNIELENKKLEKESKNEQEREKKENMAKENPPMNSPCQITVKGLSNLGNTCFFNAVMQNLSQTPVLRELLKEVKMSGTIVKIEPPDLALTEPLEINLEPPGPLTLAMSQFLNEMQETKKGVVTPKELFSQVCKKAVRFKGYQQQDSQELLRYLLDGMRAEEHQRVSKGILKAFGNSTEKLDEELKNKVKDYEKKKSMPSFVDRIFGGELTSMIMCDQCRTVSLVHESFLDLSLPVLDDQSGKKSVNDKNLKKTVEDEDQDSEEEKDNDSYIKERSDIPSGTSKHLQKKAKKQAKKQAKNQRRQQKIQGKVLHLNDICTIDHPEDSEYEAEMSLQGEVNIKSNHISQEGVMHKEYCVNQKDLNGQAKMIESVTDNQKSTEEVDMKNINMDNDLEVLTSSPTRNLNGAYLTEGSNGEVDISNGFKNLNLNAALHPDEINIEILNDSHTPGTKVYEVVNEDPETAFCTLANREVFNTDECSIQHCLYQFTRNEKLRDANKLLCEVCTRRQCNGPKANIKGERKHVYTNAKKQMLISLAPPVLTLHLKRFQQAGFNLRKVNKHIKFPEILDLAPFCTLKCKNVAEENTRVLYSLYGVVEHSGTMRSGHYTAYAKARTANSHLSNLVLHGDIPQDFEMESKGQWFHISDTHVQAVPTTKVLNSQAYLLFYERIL
Chain of UCHL1 (P09936 whole entry, looked up): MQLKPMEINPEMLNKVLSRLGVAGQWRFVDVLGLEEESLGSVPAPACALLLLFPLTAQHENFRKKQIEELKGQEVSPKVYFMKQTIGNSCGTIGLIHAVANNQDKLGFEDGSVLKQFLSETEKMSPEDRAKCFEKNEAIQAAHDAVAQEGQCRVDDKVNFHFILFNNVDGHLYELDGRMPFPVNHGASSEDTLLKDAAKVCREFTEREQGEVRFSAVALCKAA

O=C(CCl)NC1CCCCNC1=O (stereo not given)
inactive: OTUD6B -0.522 | OTUD7B -0.212 | PRPF8 -0.0633 | PSMD7 -0.0971 | UCHL3 0.241 | UCHL5 -0.137 | USP10 -0.269 | USP15 -0.252 | USP16 -0.792
active: UCHL1 -1.46
